“And” between values parts separate entries of the source, which are not always exact repeats. Identical values can stand only once. Values without a mark were called inactive. Inconclusive results are not listed. Where a call stands in place of a potency, no number is given. The source made the active and inactive calls. Unless noted, the call rests on the fitted dose curve; in most records, active means well fitted curve in the direction sought with a large enough effect; inconclusive means small, poorly fitted or top-dose-only effect, or another doubt; inactive means no such curve, though single readings can be large; an effect the other way counts as inactive or inconclusive.
What was measured:
[1] = target: 3',5'-cyclic-AMP phosphodiesterase 4B (Homo sapiens) (UniProt Q07343); experiment: qHTS Assay for Inhibitors of PDE-IV (AID 607; active means well fitted activation curve with a large enough effect in the main read-out, with a control signal flat, not every such curve was filed as active)
Chain of 3',5'-cyclic-AMP phosphodiesterase 4B (Homo sapiens) (Q07343 whole entry, looked up): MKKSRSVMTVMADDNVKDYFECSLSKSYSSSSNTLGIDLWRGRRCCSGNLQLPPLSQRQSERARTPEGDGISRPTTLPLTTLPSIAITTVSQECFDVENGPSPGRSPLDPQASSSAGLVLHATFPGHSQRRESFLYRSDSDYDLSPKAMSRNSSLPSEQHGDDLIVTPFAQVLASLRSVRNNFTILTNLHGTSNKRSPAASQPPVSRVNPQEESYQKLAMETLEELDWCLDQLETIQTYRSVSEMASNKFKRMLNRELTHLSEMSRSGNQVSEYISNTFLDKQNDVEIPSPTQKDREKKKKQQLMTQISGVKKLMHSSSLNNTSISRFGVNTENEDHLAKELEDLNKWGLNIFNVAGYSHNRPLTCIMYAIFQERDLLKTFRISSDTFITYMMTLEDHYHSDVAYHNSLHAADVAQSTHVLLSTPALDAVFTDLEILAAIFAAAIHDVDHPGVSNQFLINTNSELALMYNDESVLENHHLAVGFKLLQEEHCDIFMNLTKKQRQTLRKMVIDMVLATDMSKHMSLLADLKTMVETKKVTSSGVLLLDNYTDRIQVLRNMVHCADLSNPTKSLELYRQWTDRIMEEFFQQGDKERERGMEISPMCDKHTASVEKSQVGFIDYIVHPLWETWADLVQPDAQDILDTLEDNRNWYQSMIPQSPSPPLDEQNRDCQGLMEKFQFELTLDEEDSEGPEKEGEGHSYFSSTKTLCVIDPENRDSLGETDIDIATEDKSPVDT
Procedure, shortened: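 ACTOne HEK293 cells carry a modified cAMP-gated CNG channel and express endogenous PDE4; plated 1000 cells/well, compounds up to 22.9 uM final. Membrane-potential dye fluorescence (ex 535/em 590) was read; parental cells received 10 uM forskolin + 100 uM RO 20-1724.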

[2] = target: Cytochrome P450 3A4 (Homo sapiens) (UniProt P08684); experiment: qHTS Assay for Inhibitors and Substrates of Cytochrome P450 3A4 (AID 884); further: nearly all actives have a fitted effect of over 50% in size
Chain of Cytochrome P450 3A4 (Homo sapiens) (P08684 whole entry, looked up): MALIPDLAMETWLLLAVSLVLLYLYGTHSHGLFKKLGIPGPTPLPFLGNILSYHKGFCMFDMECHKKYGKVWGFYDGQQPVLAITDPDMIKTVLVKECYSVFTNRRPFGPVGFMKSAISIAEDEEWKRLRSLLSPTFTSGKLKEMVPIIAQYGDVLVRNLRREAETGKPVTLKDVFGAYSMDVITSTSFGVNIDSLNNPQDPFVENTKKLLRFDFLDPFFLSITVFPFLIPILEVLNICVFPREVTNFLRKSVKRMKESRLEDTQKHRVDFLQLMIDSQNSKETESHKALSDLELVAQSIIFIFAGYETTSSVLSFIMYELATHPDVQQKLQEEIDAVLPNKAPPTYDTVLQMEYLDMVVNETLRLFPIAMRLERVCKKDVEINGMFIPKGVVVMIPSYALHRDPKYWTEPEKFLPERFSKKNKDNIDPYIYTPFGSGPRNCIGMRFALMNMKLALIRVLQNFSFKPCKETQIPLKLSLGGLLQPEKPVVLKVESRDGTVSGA
Procedure, shortened: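 Luminescent readout of luciferin produced by CYP3A4 (20 nM) dealkylation of Luciferin-PPXE, 25 uM (its KM). NADPH-driven reaction ran 60 min at RT after 10 min compound preincubation; data scaled to 57 uM ketoconazole as 100% inhibition.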

[3] = Confirmation and Secondary Assay for Modulators of Hemoglobin Beta Chain Splicing at IVS2 654 locus (AID 910);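 further: HeLa cells stably carrying EGFP split by mutant beta-globin IVS2-654 intron; per-well total GFP intensity by laser scanning cytometry after 2-day treatment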
Procedure, shortened: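 Readout: per-well total peak green fluorescence (488 nm ex, 500–520 nm em) from objects 5–250 µm, reflecting correct splicing of an EGFP-654 reporter. Compounds were applied for 2 days at 37 °C to overnight-plated HeLa EGFP-654 cells; controls were DMSO and 500 nM IVS2-654 PNA.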

[4] = Cellular Toxicity (caspase-3) Jurkat (AID 655); conditions: Jurkat caspase-3 activation, luminescence, DMSO = 0%, tamoxifen = 100%; at 92.2 µM (top of the series);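 further: cells exposed to compound for 16 h at 37 °C before reading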
Procedure, shortened: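 Jurkat cells (5000/well) in complete medium exposed 16 h at 37 C; caspase-3/7 activity read by Caspase-Glo luminescence after 20 min at room temperature. Normalized to DMSO and 100 uM tamoxifen; AC50 from Hill fits.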

[5] = Cellular Toxicity (caspase-3) HUV-EC-C (AID 656)
Procedure, shortened: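 HUV-EC-C cells (1000/well) in complete medium, compound-treated 16 h at 37 °C; caspase-3/7 activity read by Caspase-Glo 3/7 luminescence. Normalized to DMSO (basal) and 100 uM tamoxifen (100%); AC50 from Hill-equation concentration-response fits.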

[6] = Cellular Toxicity (caspase-3) MRC-5 (AID 659)
Procedure, shortened: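 Luminescent Caspase-Glo 3/7 read-out (1 h, room temperature) after a 16 h, 37 °C compound exposure of MRC-5 lung fibroblasts at 1500 cells/well. Concentration-response AC50 from Hill equation; 0% DMSO, 100% 10 uM staurosporine.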

[7] = Cellular Toxicity (caspase-3) Mesangial (AID 660);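 further: cells exposed to compound for 16 h before the caspase read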
Procedure, shortened: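 Caspase 3/7 activation measured by Caspase-Glo 3/7 luminescence (20 min, room temperature) following 16 h exposure of mesangial cells (1000/well); AC50 from Hill-equation fit, normalized to DMSO and 100 uM tamoxifen.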

[8] = Cellular Toxicity (caspase-3) H-4-II-E (AID 663);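 further: cells exposed to compound for 16 hr before readout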
Procedure, shortened: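 Caspase 3/7 activation measured by luminescent aminoluciferin substrate cleavage after 16 hr compound treatment of H-4-II-E cells in complete medium. Increase normalized between DMSO (basal) and 100 uM tamoxifen (100%); Hill-equation AC50 from concentration-response.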

[9] = Cellular Toxicity (caspase-3) Hek293 (AID 664);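 further: cells exposed to compound for 16 h at 37 °C before readout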
Procedure, shortened: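 Concentration-response qHTS: caspase 3/7 activation measured by luminescent aminoluciferin substrate cleavage after 16 h compound exposure of Hek 293 cells. AC50 from Hill equation, with DMSO as basal and 100 uM tamoxifen as 100%.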

[10] = Cellular Toxicity (caspase-3) NIH 3T3 (AID 666)
Procedure, shortened: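 Caspase-Glo 3/7 luminescence reported caspase activation in 1000 NIH 3T3 cells/well after 16 h compound exposure at 37 C. DMSO set basal and 100 uM tamoxifen set 100% stimulation; concentration-response modeled with the Hill equation for AC50.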

[11] = Cellular Toxicity (caspase-3) Renal Proximal Tubule (AID 667);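 further: cells exposed to compound for 16 hours at 37 °C before detection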
Procedure, shortened: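 Freshly isolated primary rat kidney proximal tubule cells, 1000/well, treated 16 hr at 37 °C, then Caspase-Glo 3/7 luminescence after 1 hr. Normalized to DMSO and 10 uM staurosporine; AC50 from Hill fit.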

[12] = target: Guanine nucleotide-binding protein G(i) subunit alpha-1 (Homo sapiens) (UniProt P63096); experiment: qHTS Assay for Inhibitors of RGS12 GoLoco Motif Activity (Green Fluorophore) (AID 879);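 further: negative values mean loss of peptide binding seen as reduced polarization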
Chain of Guanine nucleotide-binding protein G(i) subunit alpha-1 (Homo sapiens) (P63096 whole entry, looked up): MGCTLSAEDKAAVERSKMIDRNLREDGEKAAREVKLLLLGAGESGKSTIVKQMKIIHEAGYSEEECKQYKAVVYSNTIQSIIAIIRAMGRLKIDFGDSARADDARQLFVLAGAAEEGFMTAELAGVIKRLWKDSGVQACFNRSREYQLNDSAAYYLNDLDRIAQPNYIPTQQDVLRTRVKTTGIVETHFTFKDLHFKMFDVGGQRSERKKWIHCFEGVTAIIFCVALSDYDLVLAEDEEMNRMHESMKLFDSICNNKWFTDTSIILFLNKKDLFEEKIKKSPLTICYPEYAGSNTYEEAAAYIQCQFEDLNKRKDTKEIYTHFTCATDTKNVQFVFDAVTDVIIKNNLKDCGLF
Procedure, shortened: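 A drop in FITC polarization marked displacement of the FITC-tagged RGS12 GoLoco peptide (10 nM) from Gαi1 (50 nM). Compounds were incubated 10 min at room temperature in Tris pH 7.5 buffer containing 150 mM NaCl, 0.1 mM GDP and 0.05% NP40; unlabeled peptide titration served as control.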

[13] = target: Cytochrome P450 2C9 (Homo sapiens) (UniProt P11712); experiment: qHTS Assay for Inhibitors and Substrates of Cytochrome P450 2C9 (AID 883); further: nearly all actives have a fitted effect of over 60% in size
Chain of Cytochrome P450 2C9 (Homo sapiens) (P11712 whole entry, looked up): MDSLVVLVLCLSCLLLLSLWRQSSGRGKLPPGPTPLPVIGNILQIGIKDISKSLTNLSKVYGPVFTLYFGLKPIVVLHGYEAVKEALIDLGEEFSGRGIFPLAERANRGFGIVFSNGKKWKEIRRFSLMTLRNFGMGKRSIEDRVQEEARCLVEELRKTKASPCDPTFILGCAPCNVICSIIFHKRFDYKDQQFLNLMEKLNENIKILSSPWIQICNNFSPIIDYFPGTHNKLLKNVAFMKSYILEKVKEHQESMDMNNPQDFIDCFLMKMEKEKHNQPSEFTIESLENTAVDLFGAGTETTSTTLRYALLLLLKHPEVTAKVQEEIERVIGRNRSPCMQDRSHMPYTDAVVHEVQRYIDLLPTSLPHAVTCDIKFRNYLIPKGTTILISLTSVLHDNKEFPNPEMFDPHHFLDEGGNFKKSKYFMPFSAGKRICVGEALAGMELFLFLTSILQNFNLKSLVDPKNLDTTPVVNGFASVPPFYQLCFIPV
Procedure, shortened: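 Turnover of Luciferin-H (100uM, KM) by 10nM human CYP2C9 was measured over 60 min at 37C with NADPH regeneration; inhibitors and some substrates reduce luminescence. Data normalized to sulphaphenazole 57uM.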

[14] = target: Cytochrome P450 2D6 (Homo sapiens) (UniProt P10635); experiment: qHTS Assay for Inhibitors and Substrates of Cytochrome P450 2D6 (AID 891); further: nearly all actives have a fitted effect of over 60% in size; further: potency means the concentration at half of the fitted maximal effect
Chain of Cytochrome P450 2D6 (Homo sapiens) (P10635 whole entry, looked up): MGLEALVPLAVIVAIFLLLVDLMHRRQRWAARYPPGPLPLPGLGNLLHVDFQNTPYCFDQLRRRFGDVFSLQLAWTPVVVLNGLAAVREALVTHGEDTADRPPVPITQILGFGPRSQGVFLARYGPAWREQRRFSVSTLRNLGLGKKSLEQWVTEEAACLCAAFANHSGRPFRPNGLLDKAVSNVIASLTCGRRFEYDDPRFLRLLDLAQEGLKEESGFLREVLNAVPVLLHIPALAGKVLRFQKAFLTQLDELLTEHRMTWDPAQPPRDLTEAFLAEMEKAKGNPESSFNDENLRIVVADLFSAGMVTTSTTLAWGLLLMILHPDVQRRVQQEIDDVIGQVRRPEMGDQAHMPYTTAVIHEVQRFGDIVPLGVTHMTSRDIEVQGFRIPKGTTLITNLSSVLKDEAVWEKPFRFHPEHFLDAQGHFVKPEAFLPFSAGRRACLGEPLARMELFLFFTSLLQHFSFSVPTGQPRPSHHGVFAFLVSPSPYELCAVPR
Procedure, shortened: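 Luminescent read-out of luciferin formed by 5 nM human CYP2D6 demethylating 30 uM Luciferin-ME EGE (Km level) over 60 min at room temperature after NADPH regeneration addition. Data normalized to full inhibition by 1.43 uM quinidine.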

[15] = qHTS Assay for Identification of Small Molecule Antagonists for NFkB Signaling Pathway (AID 895; active means well fitted inhibition curve with a large enough effect in the signal ratio, with a control signal flat, not every such curve was filed as active; the % refers to the signal ratio; further: potency means the concentration at half of the fitted maximal effect)
Procedure, shortened: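 Beta-lactamase reporter read-out (460 and 530 nm emission ratio, 405 nm excitation, 2 hrs substrate loading RT) after 5 hr stimulation with 10 pM TNF alpha in compound-treated NFkB-bla ME-180 cells in low-serum medium.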

[16] = target: Cytochrome P450 2C19 (Homo sapiens) (UniProt P33261); experiment: qHTS Assay for Inhibitors and Substrates of Cytochrome P450 2C19 (AID 899); further: nearly all actives have a fitted effect of over 60% in size; further: potency means the concentration at half of the fitted maximal effect
Chain of Cytochrome P450 2C19 (Homo sapiens) (P33261 whole entry, looked up): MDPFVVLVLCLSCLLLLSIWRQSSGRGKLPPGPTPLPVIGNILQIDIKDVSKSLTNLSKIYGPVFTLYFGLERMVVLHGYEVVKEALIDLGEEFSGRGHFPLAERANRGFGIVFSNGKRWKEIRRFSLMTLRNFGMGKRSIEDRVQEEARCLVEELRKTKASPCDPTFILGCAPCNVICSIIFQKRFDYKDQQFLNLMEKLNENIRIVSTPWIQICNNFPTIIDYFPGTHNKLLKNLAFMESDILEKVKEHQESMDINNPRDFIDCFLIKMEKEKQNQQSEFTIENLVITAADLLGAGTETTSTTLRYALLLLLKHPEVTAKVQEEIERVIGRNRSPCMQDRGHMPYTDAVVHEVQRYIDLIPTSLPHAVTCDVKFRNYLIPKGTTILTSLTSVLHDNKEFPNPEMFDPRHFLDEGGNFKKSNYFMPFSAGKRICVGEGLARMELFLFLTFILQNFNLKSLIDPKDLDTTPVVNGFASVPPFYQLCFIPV
Procedure, shortened: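 Reactions contain 5nM enzyme, 10uM Luciferin-H EGE (KM) and 50mM KPO4; compound preincubates 10 min at 37C, NADPH regeneration starts turnover for 60 min. Luminescence after detection reagent gives activity.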

[17] = Cellular Toxicity (caspase-3) HepG2 (AID 654);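 further: cells exposed to compound for 16 hours before reading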
Procedure, shortened: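 Caspase 3/7 activation is measured as a luminescence increase (aminoluciferin substrate) after 16 h compound exposure of human hepatocarcinoma HepG2 cells. AC50 values are Hill fits, scaled between DMSO baseline and 100 uM tamoxifen stimulation.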

[18] = Cellular Toxicity (caspase-3) SHSY5Y (AID 657)
Procedure, shortened: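 SH-SY5Y human neuroblastoma cells, 1500/well, exposed to compound for 16 hours at 37 °C in complete medium. Caspase-3/7 activity read by Caspase-Glo luminescence after 1 hr at room temperature, normalized to DMSO and 10 uM staurosporine; AC50 from Hill fit.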

[19] = Cellular Toxicity (caspase-3) SK-N-SH (AID 661)
Procedure, shortened: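 Caspase 3/7 activation was read by luminogenic substrate cleavage after 16 hour treatment of SK-N-SH cells. Signal was scaled between DMSO and 10 uM staurosporine, and concentration-response data were fitted with the Hill equation for AC50.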

[20] = target: Cytochrome P450 3A4 (Homo sapiens) (UniProt P08684); experiment: qHTS Assay for Activators of Cytochrome P450 3A4 (AID 885); further: nearly all actives have a fitted effect of over 65% in size
Procedure, shortened: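 CYP3A4 activity: Luciferin-PPXE O-dealkylation, 25uM substrate, 200mM KPO4, RT throughout. Read-out is luciferase luminescence; higher values reflect activation.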

Compound | outcome [1] | Potency [2] | outcome [3] | caspase-3 activation [4] | Potency [5] | outcome [6] | outcome [7] | outcome [8] | outcome [9] | outcome [10] | outcome [11] | outcome [12] | outcome [13] | Potency [14] | Potency [15] | Potency [16] | outcome [17] | outcome [18] | outcome [19] | outcome [20]
CCC1(CC)C(=O)C=CNC1=O | inactive | inactive | inactive |  |  |  |  |  |  |  |  |  |  |  |  |  |  |  |  | 
O=C(O)CCCc1ccc(N(CCCl)CCCl)cc1 | inactive | inactive | inactive | 96.5% (active) | inactive | inactive | inactive | inactive | inactive | inactive | inactive | inactive | inactive | inactive | 8.91 µM (active) | inactive |  |  |  | 
C[C@]12CCC(=O)C=C1CC[C@@H]1[C@@H]2CC[C@@]2(C)[C@H]1CC[C@]2(C)O |  | inactive |  | 22.4% | inactive | inactive | inactive | inactive | inactive | inactive | inactive |  |  |  |  |  | inactive | inactive | inactive | 
COc1c2c(cc3c1OCO3)CCN(C)C2 | inactive |  |  |  |  |  |  |  |  |  |  |  |  | 3.98 µM (active) |  |  |  |  |  | 
CC(C)NC(C)C |  | inactive |  | 0.66% | inactive | inactive | inactive | inactive | inactive | inactive | inactive |  |  |  |  |  | inactive | inactive | inactive | 
NCCc1ccc(O)cc1 | inactive | inactive | inactive | 3.49% | inactive | inactive | inactive | inactive | inactive |  | inactive | inactive |  |  |  | inactive | inactive | inactive | inactive | 
CC(C)c1cccc(C(C)C)c1O | inactive |  | inactive | 0.709% | inactive | inactive | inactive | inactive | inactive | inactive | inactive | inactive |  |  | inactive |  | inactive | inactive | inactive | 
C[C@]12CCC(=O)C=C1CC[C@@H]1[C@@H]2CC[C@]2(C)C(=O)CC[C@@H]12 |  | inactive |  | 7.89% and 0.322% | inactive | inactive | inactive | inactive | inactive | inactive | inactive | inactive |  |  |  |  | inactive | inactive | inactive | 
O=C(CCCN1CCC2(CC1)C(=O)NCN2c1ccccc1)c1ccc(F)cc1 | inactive |  | inactive |  |  |  |  |  |  |  |  | inactive |  | 2.51 µM (active) and 1.58 µM (active) | inactive | 6.31 µM (active) |  |  |  | inactive
C[C@]1(O)CC[C@H]2[C@@H]3CCC4=CC(=O)CC[C@]4(C)[C@@]3(F)[C@@H](O)C[C@@]21C |  | inactive |  | -1.66% | inactive | inactive | inactive | inactive | inactive | inactive | inactive |  |  |  |  |  | inactive | inactive | inactive | 
CNC(C)(C)Cc1ccccc1 | inactive | inactive | inactive |  |  |  |  |  |  |  |  |  |  |  |  |  |  |  |  | 
O=P1(N(CCCl)CCCl)NCCCO1 (centres undefined) | inactive | inactive | inactive | -0.663% | inactive | inactive | inactive | inactive | inactive | inactive | inactive | inactive | inactive | inactive |  | inactive | inactive | inactive | inactive | 
C=CCN1C[C@H](C)N([C@H](c2ccc(C(=O)N(CC)CC)cc2)c2cccc(OC)c2)C[C@H]1C | inactive |  |  |  |  |  |  |  |  |  |  |  |  | 1.58 µM (active) |  |  |  |  |  | 
CCCC(C)(COC(N)=O)COC(N)=O |  | inactive |  | 0.151% | inactive | inactive | inactive | inactive | inactive | inactive | inactive |  |  |  |  |  | inactive | inactive | inactive | 
COC(=O)C(c1ccccc1)C1CCCCN1 (centres undefined) |  | inactive |  | 0.101% | inactive | inactive | inactive | inactive | inactive | inactive | inactive |  |  |  |  |  | inactive | inactive | inactive | 

From PubChem BioAssay (NCATS)
